# Results: publication PMC7862700, “An all-to-all approach to the identification of sequence-specific readers for epigenetic DNA modifications on cytosine”
# How the values were obtained:
# Assay in all cases: DAPPL (digital affinity profiling via proximity ligation, sequencing); 10 mM Tris-HCl pH 7.5, 50 mM NaCl, 1 mM DTT, 4% glycerol, room temperature, 30 min; GST-TFs on glutathione beads, 16-mer random dsDNA library, 0.1% formaldehyde crosslink after washing; high values mean tight binding
# FLI1 = target: T1, FLI1 (Homo sapiens, UniProt Q01543 1-452); conditions: protein: recombinant; tags: N-terminal GST; dsDNA, one strand shown
# T1 sequence: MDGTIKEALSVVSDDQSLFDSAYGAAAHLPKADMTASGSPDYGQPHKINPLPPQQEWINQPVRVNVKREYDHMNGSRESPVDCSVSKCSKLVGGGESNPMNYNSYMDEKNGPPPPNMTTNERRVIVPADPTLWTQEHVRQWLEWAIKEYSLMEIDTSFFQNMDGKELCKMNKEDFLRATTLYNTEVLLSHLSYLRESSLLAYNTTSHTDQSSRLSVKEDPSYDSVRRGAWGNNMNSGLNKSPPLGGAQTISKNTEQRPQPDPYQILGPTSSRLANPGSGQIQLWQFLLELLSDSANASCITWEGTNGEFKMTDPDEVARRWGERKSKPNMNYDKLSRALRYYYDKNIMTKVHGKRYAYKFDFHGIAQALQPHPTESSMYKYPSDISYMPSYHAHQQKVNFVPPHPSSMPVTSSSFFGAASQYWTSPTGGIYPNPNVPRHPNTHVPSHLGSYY
# In short: (§1)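 Human transcription factors fused to GST were expressed in yeast, captured on glutathione beads, given DNA barcodes and pooled with a GST-only negative control. Pools were incubated with 200 nmole of a 16-mer random double-stranded DNA library in Tris/NaCl/DTT/glycerol buffer at room temperature for 30 min. They were then washed, crosslinked with 0.1% formaldehyde, proximity-ligated (BsaI/T4 ligase, 1 h, 37 °C), PCR-amplified and sequenced on an Illumina NextSeq500. Binding signal is each 6-mer's read frequency for a factor divided by its frequency for the GST control.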
# ELK1 = target: T2, ELK1 (Homo sapiens, UniProt P19419 1-428); conditions: protein: recombinant; tags: N-terminal GST; dsDNA, one strand shown
# T2 sequence: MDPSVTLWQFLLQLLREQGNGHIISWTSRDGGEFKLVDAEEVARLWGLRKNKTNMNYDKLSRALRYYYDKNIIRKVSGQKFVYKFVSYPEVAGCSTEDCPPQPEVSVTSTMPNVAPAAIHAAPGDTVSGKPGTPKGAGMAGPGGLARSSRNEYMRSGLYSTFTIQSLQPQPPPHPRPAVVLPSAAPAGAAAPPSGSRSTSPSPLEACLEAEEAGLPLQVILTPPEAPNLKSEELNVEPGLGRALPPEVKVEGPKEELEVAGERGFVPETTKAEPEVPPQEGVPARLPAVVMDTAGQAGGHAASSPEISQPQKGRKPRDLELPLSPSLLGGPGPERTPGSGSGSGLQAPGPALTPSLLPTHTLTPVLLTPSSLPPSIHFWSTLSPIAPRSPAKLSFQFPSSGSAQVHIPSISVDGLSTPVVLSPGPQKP
# In short: as §1
# GABPA = target: T3, GABPA (Homo sapiens, UniProt Q06546 1-454); conditions: protein: recombinant; tags: N-terminal GST; dsDNA, one strand shown
# T3 sequence: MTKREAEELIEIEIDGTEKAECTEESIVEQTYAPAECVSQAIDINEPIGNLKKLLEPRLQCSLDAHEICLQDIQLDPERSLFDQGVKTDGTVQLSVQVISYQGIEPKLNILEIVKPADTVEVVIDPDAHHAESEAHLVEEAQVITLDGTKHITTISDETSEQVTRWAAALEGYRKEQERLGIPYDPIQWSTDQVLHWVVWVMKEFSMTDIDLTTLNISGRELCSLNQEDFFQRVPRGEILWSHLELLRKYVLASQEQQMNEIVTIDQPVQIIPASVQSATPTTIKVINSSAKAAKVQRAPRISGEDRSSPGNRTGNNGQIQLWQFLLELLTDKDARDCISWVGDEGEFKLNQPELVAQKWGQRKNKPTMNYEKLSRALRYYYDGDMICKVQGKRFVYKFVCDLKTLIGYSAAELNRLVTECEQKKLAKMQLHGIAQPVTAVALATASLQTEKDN
# In short: as §1
# ERG = target: T4, ERG (Homo sapiens, UniProt P11308 1-479); conditions: protein: recombinant; tags: N-terminal GST; dsDNA, one strand shown
# T4 sequence: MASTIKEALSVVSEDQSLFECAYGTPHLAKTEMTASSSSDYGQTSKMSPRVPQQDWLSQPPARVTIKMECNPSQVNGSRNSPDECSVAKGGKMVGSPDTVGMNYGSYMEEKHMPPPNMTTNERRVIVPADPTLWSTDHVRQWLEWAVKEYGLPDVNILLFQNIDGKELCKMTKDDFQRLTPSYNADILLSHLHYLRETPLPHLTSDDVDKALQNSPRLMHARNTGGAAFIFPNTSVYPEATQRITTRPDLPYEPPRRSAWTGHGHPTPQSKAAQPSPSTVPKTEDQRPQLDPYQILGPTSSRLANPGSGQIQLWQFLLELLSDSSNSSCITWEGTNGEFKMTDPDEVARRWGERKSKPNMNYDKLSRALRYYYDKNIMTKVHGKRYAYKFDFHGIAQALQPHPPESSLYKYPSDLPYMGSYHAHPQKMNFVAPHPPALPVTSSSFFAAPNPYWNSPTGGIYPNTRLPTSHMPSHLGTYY
# In short: as §1
# ELF1 = ELF1 (Homo sapiens, UniProt P32519 1-619); conditions: protein: recombinant; tags: N-terminal GST; dsDNA, one strand shown
# In short: as §1
# EHF = target: T5, EHF (Homo sapiens, UniProt Q9NZC4 1-300); conditions: protein: recombinant; tags: N-terminal GST; dsDNA, one strand shown
# T5 sequence: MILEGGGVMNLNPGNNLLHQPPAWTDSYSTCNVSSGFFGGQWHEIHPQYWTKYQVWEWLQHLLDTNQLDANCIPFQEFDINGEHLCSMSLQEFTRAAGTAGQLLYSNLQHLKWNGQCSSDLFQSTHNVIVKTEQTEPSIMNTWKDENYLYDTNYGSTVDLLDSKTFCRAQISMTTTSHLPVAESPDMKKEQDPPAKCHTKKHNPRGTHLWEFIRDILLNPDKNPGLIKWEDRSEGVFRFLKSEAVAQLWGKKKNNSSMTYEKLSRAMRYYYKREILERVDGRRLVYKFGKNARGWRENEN
# In short: as §1
# SPI1 = SPI1 (Homo sapiens, UniProt P17947 1-270); conditions: protein: recombinant; tags: N-terminal GST; dsDNA, one strand shown
# In short: as §1
# SPIB = SPIB (Homo sapiens, UniProt Q01892 1-262); conditions: protein: recombinant; tags: N-terminal GST; dsDNA, one strand shown
# In short: as §1
# ELK3 = target: T6, ELK3 (Homo sapiens, UniProt P41970 1-407); conditions: protein: recombinant; tags: N-terminal GST; dsDNA, one strand shown
# T6 sequence: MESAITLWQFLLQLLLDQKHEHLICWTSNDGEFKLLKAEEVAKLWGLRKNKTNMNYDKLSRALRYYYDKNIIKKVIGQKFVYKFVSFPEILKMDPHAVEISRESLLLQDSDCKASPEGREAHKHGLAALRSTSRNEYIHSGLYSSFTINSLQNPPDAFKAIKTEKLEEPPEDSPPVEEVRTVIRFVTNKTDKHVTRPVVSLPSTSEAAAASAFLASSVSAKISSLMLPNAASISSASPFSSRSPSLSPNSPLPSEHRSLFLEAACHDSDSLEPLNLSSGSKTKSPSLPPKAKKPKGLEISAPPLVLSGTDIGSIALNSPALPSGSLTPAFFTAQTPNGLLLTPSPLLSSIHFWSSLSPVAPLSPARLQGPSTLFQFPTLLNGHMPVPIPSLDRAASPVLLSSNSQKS
# In short: as §1
# FEV = target: T7, FEV (Homo sapiens, UniProt Q99581 1-238); conditions: protein: recombinant; tags: N-terminal GST; dsDNA, one strand shown
# T7 sequence: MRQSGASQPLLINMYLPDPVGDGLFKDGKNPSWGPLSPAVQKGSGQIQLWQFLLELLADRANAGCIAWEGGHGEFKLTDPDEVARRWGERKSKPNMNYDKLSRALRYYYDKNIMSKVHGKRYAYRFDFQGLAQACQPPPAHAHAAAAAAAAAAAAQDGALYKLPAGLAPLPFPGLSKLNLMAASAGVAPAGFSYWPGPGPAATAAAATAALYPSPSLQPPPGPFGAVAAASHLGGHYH
# In short: as §1
# ETV5 = ETV5 (Homo sapiens, UniProt P41161 1-510); conditions: protein: recombinant; tags: N-terminal GST; dsDNA, one strand shown
# In short: as §1
# HSF1 = HSF1 (Homo sapiens, UniProt Q00613 1-529); conditions: protein: recombinant; tags: N-terminal GST; chain copies: 3; dsDNA, one strand shown
# In short: as §1
# SPIC = target: T8, SPIC (Homo sapiens, UniProt Q8N5J4 1-248); conditions: protein: recombinant; tags: N-terminal GST; dsDNA, one strand shown
# T8 sequence: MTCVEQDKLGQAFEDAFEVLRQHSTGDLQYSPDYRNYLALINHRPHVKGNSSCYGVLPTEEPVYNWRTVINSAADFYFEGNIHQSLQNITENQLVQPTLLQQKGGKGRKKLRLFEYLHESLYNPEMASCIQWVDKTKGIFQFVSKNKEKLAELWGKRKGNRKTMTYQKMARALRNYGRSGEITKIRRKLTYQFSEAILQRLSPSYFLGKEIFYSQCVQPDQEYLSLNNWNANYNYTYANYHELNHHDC
# In short: as §1
# ELF4 = ELF4 (Homo sapiens, UniProt Q99607 1-663); conditions: protein: recombinant; tags: N-terminal GST; dsDNA, one strand shown
# In short: as §1
# ELK4 = target: T9, ELK4 (Homo sapiens, UniProt P28324-2 1-405); conditions: protein: recombinant; tags: N-terminal GST; dsDNA, one strand shown
# T9 sequence: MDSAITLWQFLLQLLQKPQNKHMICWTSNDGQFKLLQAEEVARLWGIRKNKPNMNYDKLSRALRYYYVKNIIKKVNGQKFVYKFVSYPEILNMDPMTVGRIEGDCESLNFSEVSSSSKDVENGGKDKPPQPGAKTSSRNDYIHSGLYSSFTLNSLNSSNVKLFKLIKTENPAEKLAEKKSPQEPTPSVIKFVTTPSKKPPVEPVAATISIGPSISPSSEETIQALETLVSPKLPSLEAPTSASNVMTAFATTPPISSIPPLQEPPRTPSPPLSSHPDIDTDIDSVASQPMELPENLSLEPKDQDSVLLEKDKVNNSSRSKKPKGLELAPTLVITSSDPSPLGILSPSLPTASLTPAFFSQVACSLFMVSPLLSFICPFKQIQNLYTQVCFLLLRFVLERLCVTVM
# In short: as §1
# ETV2 = target: T10, ETV2 (Homo sapiens, UniProt O00321 1-342); conditions: protein: recombinant; tags: N-terminal GST; dsDNA, one strand shown
# T10 sequence: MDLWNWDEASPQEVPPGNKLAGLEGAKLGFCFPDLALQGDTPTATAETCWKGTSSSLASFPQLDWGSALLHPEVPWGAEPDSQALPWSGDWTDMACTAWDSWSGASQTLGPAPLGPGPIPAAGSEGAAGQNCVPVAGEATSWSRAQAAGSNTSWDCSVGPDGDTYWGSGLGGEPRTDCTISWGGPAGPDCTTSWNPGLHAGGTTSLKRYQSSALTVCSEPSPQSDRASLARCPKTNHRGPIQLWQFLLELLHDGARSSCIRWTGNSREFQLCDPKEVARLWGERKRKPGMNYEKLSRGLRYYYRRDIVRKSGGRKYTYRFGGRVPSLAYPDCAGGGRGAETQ
# In short: as §1
# ELF3 = target: T11, ELF3 (Homo sapiens, UniProt P78545 1-371); conditions: protein: recombinant; tags: N-terminal GST; dsDNA, one strand shown
# T11 sequence: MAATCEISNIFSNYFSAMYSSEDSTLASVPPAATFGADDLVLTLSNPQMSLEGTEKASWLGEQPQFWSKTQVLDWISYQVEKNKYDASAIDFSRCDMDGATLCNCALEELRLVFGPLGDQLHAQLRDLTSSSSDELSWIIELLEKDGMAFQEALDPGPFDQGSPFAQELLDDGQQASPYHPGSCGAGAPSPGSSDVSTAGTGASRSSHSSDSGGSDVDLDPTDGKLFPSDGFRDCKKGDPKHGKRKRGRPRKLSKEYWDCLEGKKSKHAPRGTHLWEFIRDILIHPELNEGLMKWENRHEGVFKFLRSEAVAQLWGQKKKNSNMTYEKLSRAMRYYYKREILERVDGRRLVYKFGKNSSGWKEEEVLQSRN
# In short: as §1
# CRX = CRX (Homo sapiens, UniProt O43186 1-299); conditions: protein: recombinant; tags: N-terminal GST; dsDNA, one strand shown
# In short: as §1
# ETV1 = ETV1 (Homo sapiens, UniProt P50549 1-477); conditions: protein: recombinant; tags: N-terminal GST; dsDNA, one strand shown
# In short: as §1
# Chain of SPIB (Q01892 whole entry): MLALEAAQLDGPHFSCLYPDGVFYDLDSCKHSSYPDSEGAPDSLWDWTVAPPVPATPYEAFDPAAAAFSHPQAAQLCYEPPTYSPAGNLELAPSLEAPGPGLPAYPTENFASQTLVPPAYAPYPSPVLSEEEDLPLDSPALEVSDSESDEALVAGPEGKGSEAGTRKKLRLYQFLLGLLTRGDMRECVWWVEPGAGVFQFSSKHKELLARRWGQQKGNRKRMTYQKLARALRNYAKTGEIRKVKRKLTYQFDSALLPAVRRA
# Chain of ELF1 (P32519 whole entry): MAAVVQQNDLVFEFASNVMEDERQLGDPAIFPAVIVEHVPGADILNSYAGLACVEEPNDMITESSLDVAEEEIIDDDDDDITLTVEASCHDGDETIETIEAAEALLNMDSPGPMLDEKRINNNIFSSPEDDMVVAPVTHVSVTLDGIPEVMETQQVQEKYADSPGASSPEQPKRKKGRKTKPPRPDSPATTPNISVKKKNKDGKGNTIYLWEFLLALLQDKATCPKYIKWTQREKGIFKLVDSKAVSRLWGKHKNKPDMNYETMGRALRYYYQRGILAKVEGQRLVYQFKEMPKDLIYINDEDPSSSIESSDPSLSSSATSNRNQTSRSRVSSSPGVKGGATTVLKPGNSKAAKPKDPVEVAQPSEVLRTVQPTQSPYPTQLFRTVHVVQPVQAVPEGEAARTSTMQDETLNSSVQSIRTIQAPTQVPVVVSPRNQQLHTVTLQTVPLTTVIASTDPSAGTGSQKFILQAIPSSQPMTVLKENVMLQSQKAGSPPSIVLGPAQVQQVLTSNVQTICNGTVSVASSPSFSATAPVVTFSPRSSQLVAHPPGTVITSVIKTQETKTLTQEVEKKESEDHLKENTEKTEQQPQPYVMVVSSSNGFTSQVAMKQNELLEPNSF
# Chain of ETV5 (P41161 whole entry): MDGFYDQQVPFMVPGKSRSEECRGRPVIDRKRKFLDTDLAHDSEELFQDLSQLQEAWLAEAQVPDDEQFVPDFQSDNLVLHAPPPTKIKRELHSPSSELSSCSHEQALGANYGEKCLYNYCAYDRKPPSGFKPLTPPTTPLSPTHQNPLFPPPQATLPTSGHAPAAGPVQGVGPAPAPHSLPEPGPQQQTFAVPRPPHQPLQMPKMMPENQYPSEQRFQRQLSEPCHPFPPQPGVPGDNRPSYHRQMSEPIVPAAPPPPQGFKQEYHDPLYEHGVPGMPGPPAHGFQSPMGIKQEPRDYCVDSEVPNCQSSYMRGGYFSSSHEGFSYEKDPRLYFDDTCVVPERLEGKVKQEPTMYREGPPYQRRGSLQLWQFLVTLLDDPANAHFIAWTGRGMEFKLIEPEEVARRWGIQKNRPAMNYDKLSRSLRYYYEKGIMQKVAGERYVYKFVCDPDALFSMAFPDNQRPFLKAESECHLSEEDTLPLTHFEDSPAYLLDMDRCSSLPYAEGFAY
# Chain of ETV1 (P50549 whole entry): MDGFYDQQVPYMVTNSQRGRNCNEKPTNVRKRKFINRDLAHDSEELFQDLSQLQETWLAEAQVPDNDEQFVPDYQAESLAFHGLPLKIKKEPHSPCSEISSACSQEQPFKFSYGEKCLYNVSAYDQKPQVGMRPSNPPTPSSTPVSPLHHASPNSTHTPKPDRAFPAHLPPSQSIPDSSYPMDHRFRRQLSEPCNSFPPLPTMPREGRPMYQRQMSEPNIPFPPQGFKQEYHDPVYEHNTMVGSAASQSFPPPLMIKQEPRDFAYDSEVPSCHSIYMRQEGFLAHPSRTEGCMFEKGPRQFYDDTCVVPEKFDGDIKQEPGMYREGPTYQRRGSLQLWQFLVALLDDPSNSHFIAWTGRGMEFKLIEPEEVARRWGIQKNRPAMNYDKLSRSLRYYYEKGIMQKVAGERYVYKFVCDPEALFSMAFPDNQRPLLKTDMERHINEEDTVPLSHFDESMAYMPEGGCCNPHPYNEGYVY
# Chain of CRX (O43186 whole entry): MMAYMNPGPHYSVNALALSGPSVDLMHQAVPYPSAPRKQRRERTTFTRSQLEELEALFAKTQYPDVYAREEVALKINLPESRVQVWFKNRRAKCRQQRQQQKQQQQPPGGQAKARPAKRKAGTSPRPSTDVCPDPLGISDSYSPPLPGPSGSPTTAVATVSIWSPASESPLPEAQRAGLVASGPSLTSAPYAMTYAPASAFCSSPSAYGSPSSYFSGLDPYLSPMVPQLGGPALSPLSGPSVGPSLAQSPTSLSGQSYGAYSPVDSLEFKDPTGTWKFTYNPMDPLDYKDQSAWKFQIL
# Chain of ELF4 (Q99607 whole entry): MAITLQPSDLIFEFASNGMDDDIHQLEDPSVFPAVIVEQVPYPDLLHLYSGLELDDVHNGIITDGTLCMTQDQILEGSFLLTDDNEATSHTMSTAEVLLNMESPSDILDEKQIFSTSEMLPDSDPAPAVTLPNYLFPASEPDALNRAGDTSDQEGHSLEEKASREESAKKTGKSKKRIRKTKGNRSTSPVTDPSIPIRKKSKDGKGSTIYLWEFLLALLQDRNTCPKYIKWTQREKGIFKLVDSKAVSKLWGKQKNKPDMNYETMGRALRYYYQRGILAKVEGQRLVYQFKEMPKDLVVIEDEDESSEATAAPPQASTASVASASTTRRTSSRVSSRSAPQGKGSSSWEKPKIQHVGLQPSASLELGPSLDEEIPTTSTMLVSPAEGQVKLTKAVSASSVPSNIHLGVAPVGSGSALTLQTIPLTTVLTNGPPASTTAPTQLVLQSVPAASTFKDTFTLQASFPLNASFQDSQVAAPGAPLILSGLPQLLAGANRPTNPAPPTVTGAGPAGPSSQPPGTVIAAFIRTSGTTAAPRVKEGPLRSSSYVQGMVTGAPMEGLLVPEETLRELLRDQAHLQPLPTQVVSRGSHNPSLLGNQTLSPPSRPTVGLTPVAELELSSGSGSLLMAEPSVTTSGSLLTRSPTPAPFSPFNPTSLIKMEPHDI
# Chain of HSF1 (Q00613 whole entry): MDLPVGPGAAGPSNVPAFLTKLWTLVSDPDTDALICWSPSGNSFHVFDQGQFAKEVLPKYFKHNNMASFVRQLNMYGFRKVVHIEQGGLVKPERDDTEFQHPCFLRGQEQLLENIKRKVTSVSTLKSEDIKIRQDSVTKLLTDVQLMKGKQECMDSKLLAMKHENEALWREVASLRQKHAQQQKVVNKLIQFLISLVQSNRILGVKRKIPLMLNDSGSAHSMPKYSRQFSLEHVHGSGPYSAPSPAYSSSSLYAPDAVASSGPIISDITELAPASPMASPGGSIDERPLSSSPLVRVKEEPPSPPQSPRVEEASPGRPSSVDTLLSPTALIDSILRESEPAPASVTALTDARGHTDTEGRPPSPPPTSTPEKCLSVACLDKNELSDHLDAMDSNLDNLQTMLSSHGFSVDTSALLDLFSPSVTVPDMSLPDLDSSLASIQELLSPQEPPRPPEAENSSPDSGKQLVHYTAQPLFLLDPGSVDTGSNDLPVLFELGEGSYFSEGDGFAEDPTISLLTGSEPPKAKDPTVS
sequence,measurement,setting,value
GTATAT,binding signal,FLI1,"1.13 fold enrichment (6-mer frequency, TF over GST control)"
same,binding signal,ELK1,"1.22 fold enrichment (6-mer frequency, TF over GST control)"
same,binding signal,GABPA,"1.13 fold enrichment (6-mer frequency, TF over GST control)"
same,binding signal,ERG,"1.09 fold enrichment (6-mer frequency, TF over GST control)"
same,binding signal,ELF1,"1.17 fold enrichment (6-mer frequency, TF over GST control)"
same,binding signal,EHF,"1.2 fold enrichment (6-mer frequency, TF over GST control)"
same,binding signal,SPI1,"1.13 fold enrichment (6-mer frequency, TF over GST control)"
same,binding signal,SPIB,"1.23 fold enrichment (6-mer frequency, TF over GST control)"
same,binding signal,ELK3,"1.11 fold enrichment (6-mer frequency, TF over GST control)"
same,binding signal,FEV,"1.06 fold enrichment (6-mer frequency, TF over GST control)"
same,binding signal,ETV5,"1.19 fold enrichment (6-mer frequency, TF over GST control)"
same,binding signal,HSF1,"1.04 fold enrichment (6-mer frequency, TF over GST control)"
same,binding signal,SPIC,"1.18 fold enrichment (6-mer frequency, TF over GST control)"
same,binding signal,ELF4,"1.17 fold enrichment (6-mer frequency, TF over GST control)"
same,binding signal,ELK4,"1.21 fold enrichment (6-mer frequency, TF over GST control)"
same,binding signal,ETV2,"1.12 fold enrichment (6-mer frequency, TF over GST control)"
same,binding signal,ELF3,"1.02 fold enrichment (6-mer frequency, TF over GST control)"
same,binding signal,CRX,"1.07 fold enrichment (6-mer frequency, TF over GST control)"
same,binding signal,ETV1,"1.18 fold enrichment (6-mer frequency, TF over GST control)"
